# Data published in ChEMBL document CHEMBL3433997, “St. Jude Leishmania screening dataset” (2016).
# Assays:
# Format in all cases: functional
# [1] = target: Solute carrier family 2, facilitated glucose transporter member 1 (Homo sapiens) (UniProt P11166); test: ST_JUDE_LEISH: Cytotoxicity at 2uM final concentration against transgenic Leishmania Mexicana promastigotes LmGLUT1 that are glucose transport deficient and complemented with the human glucose transporter GLUT1. Activity is measured by DNA content using SYBR green in vitro
# Chain of Solute carrier family 2, facilitated glucose transporter member 1 (Homo sapiens) (P11166 whole entry): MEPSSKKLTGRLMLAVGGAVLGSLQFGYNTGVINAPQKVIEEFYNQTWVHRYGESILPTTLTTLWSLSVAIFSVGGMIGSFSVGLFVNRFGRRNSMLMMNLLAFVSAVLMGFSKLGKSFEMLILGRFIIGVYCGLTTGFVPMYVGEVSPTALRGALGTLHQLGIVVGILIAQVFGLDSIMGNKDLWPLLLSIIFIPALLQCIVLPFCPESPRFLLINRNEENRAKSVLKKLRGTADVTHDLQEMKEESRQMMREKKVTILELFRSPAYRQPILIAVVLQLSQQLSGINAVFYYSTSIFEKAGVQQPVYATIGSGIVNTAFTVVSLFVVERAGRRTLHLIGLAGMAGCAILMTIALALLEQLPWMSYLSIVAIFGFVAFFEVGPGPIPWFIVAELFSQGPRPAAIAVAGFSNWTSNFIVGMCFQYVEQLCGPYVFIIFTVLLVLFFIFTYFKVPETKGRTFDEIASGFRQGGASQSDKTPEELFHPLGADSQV
# [2] = target: Hexose transporter 1 (Plasmodium falciparum) (UniProt O97467); test: ST_JUDE_LEISH: Cytotoxicity at 2uM final concentration against transgenic Leishmania Mexicana promastigotes LmPfHT that are glucose transport deficient and complemented with the Plasmodium falciparum hexose transporter. Activity is measured by DNA content using SYBR green in vitro
# [3] = target: Glucose transporter (Leishmania mexicana) (UniProt O61059); test: ST_JUDE_LEISH: Cytotoxicity at 2uM final concentration against transgenic Leishmania Mexicana promastigotes LmGT2 that are glucose transport deficient and complemented with the L. Mexicana glucose transporter 2. Activity is measured by DNA content using SYBR green in vitro
SMILES,inhibition [1] [%],inhibition [2] [%],inhibition [3] [%]
C=CCc1cc(Cc2cnc(N)nc2N)cc(CCC)c1OC,15.3,12.5,8.6
Cc1ccc(N2C(N)=NC(N)=NC2c2ccccc2)cc1 (stereo unspecified),2.79,2.24,2.13
Cc1ccc(-c2ccn(Cc3ccc(OCc4ccccc4)cc3)n2)cn1.Cc1ccc(-c2ccnn2Cc2ccc(OCc3ccccc3)cc2)cn1,0.13,0.76,0.25
CCCC(C)Nc1nc(C)cc(N[C@@H](CC(C)C)C(=O)Nc2ccc(OC)cc2)n1 (stereo partly specified),3.3,3.9,1.36
Fc1ccc2[nH]c(-c3ccc(-c4ccc(CNCCc5ccncc5)cc4)s3)nc2c1,5.54,4.96,7.86
O=C(Cc1c[nH]cn1)Nc1ccc(-c2ccc(-c3nc4ccccc4[nH]3)s2)cc1,4.05,5.17,1.71
O=C(/C=C/c1ccc(Cl)c(Cl)c1)NCCCCCN1CCC(C(=O)Nc2ccc(Cl)cc2)CC1,1.92,0.72,2.78
CCNc1cc(C(=O)N[C@@H](Cc2cccc(Cl)c2)[C@H](O)CNC(C)CCCC(C)C)cc(N2CCCCS2(=O)=O)c1 (stereo partly specified),-0.84,-1.5,-4.25
COc1ccc(-c2cc(-c3ccc(S(C)(=O)=O)cc3)cnc2N)cn1,1.1,0.74,3.66
Oc1ccc(CCNc2nc(NCc3cccc(-c4cc(C(F)(F)F)ccc4Cl)c3)nc(N3CCNCC3)n2)cc1,2.86,1.88,2.82
CCCOc1ccc(-c2nonc2NC(=O)c2ccccc2OC)cc1OCCC,12,14.6,10.7
Cc1nc(N)nc(N)c1CCCOc1ccccc1Br,5.7,8.36,2.57
CC(C)(C(=O)Nc1ccc(C2CCC(NCC3CC3)CC2)c(Cl)c1)c1ccc(C(F)(F)F)cc1 (stereo unspecified),0.29,0.31,-0.91
Cc1n[nH]c2ccc(-c3cc(OC[C@@H](N)Cc4ccccc4)cnc3-c3ccccc3OCc3cccc(F)c3)cc12,9.75,1.05,-0.42
Cc1ccc(C(=O)N2CCN(Cc3nccs3)CC2)cc1,1.23,-0.14,-0.27
FC(F)(F)c1ccc(-c2cncc(-c3ccc(C(F)(F)F)cc3)n2)cc1,-1.94,-1.14,-1.64
N=C(N)Nc1nc(CCCCCCCCc2csc(NC(=N)N)n2)cs1,-1.03,-0.76,1.03
